The list is not random: actives were taken first. Their share in the collection is about 2.3%.
HTR1E agonist: 5-HT1E receptor agonists, primary screen, cell-based, HTS | 5-hydroxytryptamine receptor 1E (Homo sapiens), P28566 | activation, % at 6 µM | AID 574, 2007 | actives 0.69% (n = 65,000) | CHO 5-HT1E Ga15 NFAT-bla reporter, FRET; 0% DMSO wells, 100% control agonist wells;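 active = activation above a set limit, the screen-wide mean activation plus 3 SD, cut at about 8.5% in these data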
Target sequence (P28566 whole entry, looked up): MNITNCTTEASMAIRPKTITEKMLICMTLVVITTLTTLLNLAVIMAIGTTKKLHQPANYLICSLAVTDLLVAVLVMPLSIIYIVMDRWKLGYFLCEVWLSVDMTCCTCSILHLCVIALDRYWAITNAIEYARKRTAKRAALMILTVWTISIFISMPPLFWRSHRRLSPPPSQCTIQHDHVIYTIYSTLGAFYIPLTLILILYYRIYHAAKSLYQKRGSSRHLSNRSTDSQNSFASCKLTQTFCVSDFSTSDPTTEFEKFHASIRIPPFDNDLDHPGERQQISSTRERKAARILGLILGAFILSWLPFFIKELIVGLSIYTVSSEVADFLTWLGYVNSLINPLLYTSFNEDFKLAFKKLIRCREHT
5-HT1A blocker: human 5-HT1a receptor antagonists, primary screen, cell-based, CHO, Ga15 NFAT-bla reporter; 5-hydroxytryptamine receptor 1A (Homo sapiens), P08908; CHO 5-HT1a Ga15 NFAT-bla reporter, antagonist mode; inhibition, % at 10 µM; actives 0.68% (n = 62,000); AID 612, 2007;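 active = inhibition above the mean of all tested compounds plus 3 SD, cut at about 43% in these data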;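 also: receptor stimulated by 5-CT agonist at 100 nM near EC80; beta-lactamase reporter measured by ratiometric fluorescence of a cleavable substrate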
HTR1E antagonist: 5-HT1E receptor antagonists, primary screen, cell-based, HTS; 5-hydroxytryptamine receptor 1E (Homo sapiens), P28566; CHO 5-HT1E Ga15 NFAT-bla reporter, FRET, antagonist; inhibition, % at 6 µM; actives 0.99% (n = 65,000); AID 571, 2007;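 active = inhibition above a set limit, the mean inhibition across every tested compound plus 3 SD, cut at about 29% in these data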;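 also: signal is the 460 over 535 nm emission ratio of beta-lactamase substrate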
5HT1a ag: human 5-HT1a receptor agonists, primary screen, cell-based, CHO, Ga15 NFAT-bla reporter. 5-hydroxytryptamine receptor 1A (Homo sapiens), P08908. CHO 5-HT1a Ga15 NFAT-bla reporter, FRET ratio; 0% basal, 100% maximal reference agonist. activation, % at 10 µM. actives 0.56% (n = 65,000). AID 567, 2006;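 active = activation above the screen-wide mean activation plus 3 SD, cut at about 19% in these data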
Htt clearance: clearance of mutant huntingtin inclusions, primary screen, imaging, HeLa Exon1htt(103Q)mCFP, confocal imaging. aggregate imaging; zero = plate's median compound well. inhibition, % at 1.5 µM. actives 0.42% (n = 47,000). AID 853, 2007;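 active = inhibition of aggregate fluorescence above about 70%, also judged a hit by eye on the cell image, limit read from the data, passing the limit was not always enough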;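 also: cells exposed to compound for three days before fixation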
A number is an active result; 0 = inactive; - = no result given.

SMILES	HTR1E agonist	5-HT1A blocker	HTR1E antagonist	5HT1a ag	Htt clearance
Cn1c(CO)cnc1SCc1ccc(Cl)cc1	-	-	-	-	0
Clc1ccccc1N1CCN(c2ncnc3nc[nH]c23)CC1	0	0	0	66	-
CCCn1c(Nc2nc3ccccc3n2C)nc2ccccc21	0	59	54	0	0
O=C(O)C1CCCCC1C(=O)NCCc1c[nH]c2ccccc12 (stereo unspecified)	99	0	0	22	0
Cn1c(N2CCOCC2)nc(-c2ccccc2)c1-c1ccccc1	20	0	0	0	0
Cn1c(C(=O)NCCCN2CCCC2=O)cc2c(=O)n3ccccc3nc21	0	0	30	0	-
COc1cccc(-c2cc(C(=O)N3CCN(C(c4ccccc4)c4ccccc4)CC3)no2)c1	0	51.8	0	0	-
CCOC(=O)N1CCN(C(=O)c2ccc3c(c2)sc2nc(-c4ccc(OC)cc4)cn23)CC1	0	0	0	0	-
Cn1c(=O)c2c(nc(Oc3ccc4c(c3)OCO4)n2Cc2ccc(Br)cc2)n(C)c1=O	0	-	0	40	-
Nc1nc(NCc2ccccc2)nc(-c2ccccc2)n1	0	0	0	0	-
COCCN1C(=O)C(=O)/C(=C(/O)c2ccc(OCC(C)C)cc2)C1c1cccnc1 (stereo unspecified)	0	0	0	0	-
CCCn1nnc(NC(=O)c2cc(Br)cc(Br)c2OC)n1	0	-	0	0	0
CS(=O)(=O)c1nc(-c2cccs2)cc(C(F)(F)F)n1	0	110	106	0	0
O=C(COc1ccccc1)Nc1nnc(-c2ccc(Cl)s2)o1	0	0	0	0	-
CSc1ccc(C2C(C#N)=C(N)N(c3ccccc3)C3=C2C(=O)CCC3)cc1 (stereo unspecified)	0	43	0	0	-
COC(=O)c1ccc(C(=O)OC)c(NC(=O)CSc2nc(-c3ccco3)cc(C(F)(F)F)n2)c1	0	0	0	0	-
Cn1c(C(=O)NCCC2=CCCCC2)cc2c(=O)n3ccccc3nc21	0	0	0	0	0
O=C(OC(C(=O)NC1CCCC1)c1ccccc1F)c1ccco1 (stereo unspecified)	0	0	0	156	0
Cc1ccc(-c2nnn(CC(=O)N(c3ccc(F)cc3)C(C(=O)NC(C)(C)C)c3ccco3)n2)o1 (stereo unspecified)	-	-	-	-	0
Cc1ccc2nc(C(F)(F)F)c(C#N)c(N)c2c1	0	-	35	0	-
Oc1c(C(Nc2ccccn2)c2ccccn2)ccc2cccnc12 (stereo unspecified)	0	48	43	0	-
Cc1oc(-c2ccc(Cl)cc2)nc1CN1CCCC(C(=O)NCCCN2CCOCC2)C1 (stereo unspecified)	23.1	0	0	0	0
CCCn1c(NC(=O)c2cccc(S(=O)(=O)N3CCCC3)c2)nc2ccccc21	0	50	0	0	-
Nc1nc2ccc(OC(F)(F)F)cc2s1	0	-	0	24	-
O=C1CCCC2=C1C(O)(C(F)(F)F)C(=O)N2Cc1ccccc1 (stereo unspecified)	0	0	0	0	0
SMILES	HTR1E agonist	5-HT1A blocker	HTR1E antagonist	5HT1a ag	Htt clearance
O=C1CN(C(=O)c2ccc(Br)o2)C(c2ccccc2)c2cc(Br)ccc2N1 (stereo unspecified)	0	0	0	0	-
CCOc1ccccc1C1C(C(=O)Nc2ccccc2OC)=C(C)Nc2nnnn21 (stereo unspecified)	0	0	0	0	-
Cc1nn2c(c1-c1ccccc1)NC1=C(C(=O)CCC1)C2c1cccnc1 (stereo unspecified)	0	0	0	0	-
Cc1ccc2c(c1)c1c(n2CC(O)Cn2c(C)nc3ccccc32)/C(=N\O)CCC1 (stereo unspecified)	0	0	0	0	100
O=c1n(CCCN2CCN(c3cccc(Cl)c3)CC2)nc2ccccn12	9.5	-	0	0	-
CCn1nc(C(=O)OCc2c(C)noc2C)c2ccccc2c1=O	0	0	29	0	0
CCOC(=O)c1c(NC(=O)CSc2nc3cccnc3n2C)sc(C(C)=O)c1C	0	0	43.3	0	-
CC(C)C(c1nnnn1Cc1cccs1)N1CCN(C2CCCC2)CC1 (stereo unspecified)	0	0	0	31	0
CCCOc1cccc(C2C(C(=O)c3ccc(C)o3)=C(O)C(=O)N2CCCN(C)C)c1 (stereo unspecified)	0	-	0	0	-
Brc1ccc(CSc2nnc(-c3ccccn3)n2Cc2ccco2)cc1	0	65	0	0	0
Cc1ccc(CCNC(=O)C2CCCN(S(=O)(=O)c3cnc[nH]3)C2)cc1 (stereo unspecified)	0	0	0	0	70
COc1ccccc1NC(=O)CN1CCN(CC(=O)Nc2ccc(F)cc2)CC1	0	0	0	0	-
COc1ccc(C(c2nnnn2C2CCCCC2)N2CCN(c3ccccc3)CC2)cc1 (stereo unspecified)	0	52	0	0	0
CCN(CC)CCn1c2ccccc2c2cnc(N)c(C#N)c21	-	-	-	-	0
Cc1c2c(n3c(nc4ccccc43)c1C#N)N(Cc1ccccn1)CC2	0	0	0	0	-
Cc1oc(-c2ccc(Cl)cc2)nc1CN1CCC(C(=O)N2CCc3ccccc3C2)CC1	0	0	0	31.8	-
CCCCOc1ccc(CN(C)c2ncnc(N)n2)cc1	0	-	32	0	-
CC1=C(C(=O)OCc2ccc3c(c2)OCO3)C(c2ccccc2)NC(=O)N1 (stereo unspecified)	0	0	0	0	74.5
C/C(Cl)=C\Cn1c(N2CCCCCC2)nc2c1c(=O)n(C)c(=O)n2C	0	0	35.1	0	-
Nc1nnnn1CC(=O)OCc1cccc(Br)c1	0	-	0	0	-
Nc1ccc(Oc2ccc3nc(-c4ccccc4)c(-c4ccc([N+](=O)[O-])cc4)nc3c2)cc1	-	-	-	-	0
CCOC(=O)N1CCC(c2cc(=O)n3[nH]c(-c4ccccc4)cc3n2)CC1	0	0	0	0	-
O=C(O)c1ccc(Cl)c(S(=O)(=O)NCc2ccco2)c1	0	0	0	0	-
CCOC(=O)c1c(NC(=O)c2csc(C)c2)sc(C(C)=O)c1C	0	0	0	0	78.2
COc1cc2c(cc1OC)C1Cc3ccc(OC)c(OC)c3CN1CC2 (stereo unspecified)	0	51	0	0	0
SMILES	HTR1E agonist	5-HT1A blocker	HTR1E antagonist	5HT1a ag	Htt clearance
COc1ccc(/C(C)=N/NC(=O)c2ccc(CSc3cccc4cccnc34)cc2)cc1OC	-	-	-	-	0
Cn1c(C(=O)N2CCN(c3ccc(F)cc3)CC2)cc2c(=O)n(C)c3ccccc3c21	0	0	0	0	-
O=C(NCCc1c[nH]c2ccccc12)C(F)(F)C(F)F	26	0	0	0	0
Cn1c(C(=O)N2CCN(c3ccccn3)CC2)cc2c(=O)n(C)c3ccccc3c21	21	0	0	0	-
CCC(c1nnnn1Cc1ccc(F)cc1)N1CCN(C2CCCCC2)CC1 (stereo unspecified)	0	47	0	0	-
CCC1CCCCN1C(=O)Cn1c(C(=O)OC)cc2ccsc21 (stereo unspecified)	0	0	0	0	-
CCCCNC(=O)Nc1cc(C)on1	-	-	-	-	0
